# Measured values: PubChem BioAssay AID1851 (National Center for Advancing Translational Sciences (NCATS), 2009)
# About 5,700 (36%) of roughly 16,000 compounds were called active. Not shown: some 24% with an inconclusive outcome. Some of the results follow. Unmarked numbers belong to inactive results. The call rests on the fitted dose curve; in most records, active means well fitted curve in the direction sought with a large enough effect; inconclusive means small, poorly fitted or top-dose-only effect, or effect the other way; inactive means no such curve, though single readings can be large or run the other way.
# Target: Cytochrome P450 1A2 (Homo sapiens) (UniProt P05177)
# Sequence (P05177 whole entry, looked up): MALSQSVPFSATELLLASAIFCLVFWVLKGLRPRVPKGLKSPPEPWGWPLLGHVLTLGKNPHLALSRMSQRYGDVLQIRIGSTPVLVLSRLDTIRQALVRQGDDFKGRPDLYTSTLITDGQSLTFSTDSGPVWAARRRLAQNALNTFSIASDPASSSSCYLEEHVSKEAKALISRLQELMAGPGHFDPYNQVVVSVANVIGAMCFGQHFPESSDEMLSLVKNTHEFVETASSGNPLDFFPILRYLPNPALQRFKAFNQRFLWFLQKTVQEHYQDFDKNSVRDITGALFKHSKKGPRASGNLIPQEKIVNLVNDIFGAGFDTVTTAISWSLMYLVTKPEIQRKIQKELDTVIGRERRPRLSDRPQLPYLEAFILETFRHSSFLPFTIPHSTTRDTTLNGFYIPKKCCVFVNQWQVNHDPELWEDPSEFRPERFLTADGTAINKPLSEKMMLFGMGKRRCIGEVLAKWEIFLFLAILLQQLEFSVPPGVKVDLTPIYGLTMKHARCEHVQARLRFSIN
# Assay: Cytochrome panel assay with activity outcomes
# Settings: recombinant CYP, pro-luciferin dealkylation, luminescence, p450-cyp1a2; series mostly up to 57.1 µM; activity, negative = inhibition: at the top concentration
# On the % scale 0 is the no-effect control and ±100 the full control effect.
Structure (SMILES),AC50,"activity, negative = inhibition"
CCOC(=O)c1ccc(S(=O)(=O)Nc2ccc3cn[nH]c3c2)cc1,5010 nM (active),
COc1ccc(-c2cc(C(F)(F)F)n3nc(C(=O)N4CCCCC4)cc3n2)cc1,15800 nM (active),
Clc1ccccc1-c1nc(Nc2ccncc2)c2ccccc2n1,501 nM (active),
CCOc1cc(/C=C2\C(=O)N(Cc3ccc(C)cc3)C(C)=C2C(=O)OC)ccc1O,14100 nM (active),
CC(=O)OCC(=O)[C@]12OC(C)(C)O[C@@H]1C[C@H]1[C@H]3CC=C4C[C@@H](O)CC[C@]4(C)[C@H]3CC[C@]12C,,4.12% [at 11.4 µM]
Cc1ccc(S(=O)(=O)CC#CCOC(=O)c2ccc([N+](=O)[O-])cc2)cc1,6310 nM (active),
CN(C)c1ccc(-c2nc(N3CCNCC3)c3ccccc3n2)cc1,10000 nM (active),
Cn1c(=O)c(-c2ccc(Cl)cc2)nc2cncnc21,25.1 nM (active),
C=N[C@H](C(=O)N[C@@H]1C(=O)N2[C@@H]1SC(C)(C)[C@@H]2C(=O)O)c1ccccc1,,-11.1% [at 25.6 µM]
CC(=O)NCCNc1cc(-c2ccccc2CN(C)C)ncn1,,-20.9%
COCC(=O)N1CCC2(CC1)CCN(c1ccccn1)CC2,,-5.05%
Cn1c(=O)c2cc(S(=O)(=O)NCCC(=O)Nc3ccc(Cl)cc3)ccc2n(C)c1=O,,-4.77%
COc1ccc(Oc2ncc3nc(-c4cccs4)c(=O)n(Cc4cccc(OC)c4)c3n2)cc1,,-16.1%
Clc1ccc(CN2CCCN(Cc3ccc(Cl)cc3)C2c2cc3ccccc3c3ccccc23)cc1,794 nM (active),
C=CC[C@@H]1C=C[C@@H](O/N=C\[C@@H](OC)[C@H](C)/C=C\CC(=O)OC)[C@@H](CO)O1,,-0.319% [at 11.4 µM]
OCCN1CCN(CCOc2cccc(Cl)c2)CC1,,-16.3%
Cn1c(SC2=CS(=O)(=O)c3ccccc32)nc2ccccc21,6310 nM (active),
C/C(=C(/CCO)SSC[C@@H]1CCCO1)N(C=O)Cc1cnc(C)nc1N,,-10.8% [at 25.6 µM]
CC(C)NC(=O)N1CC2(CCN(S(=O)(=O)c3ccccc3)CC2)C1,,-9.07%
N#Cc1cccc(-c2cncnc2NCc2cccs2)c1,1580 nM (active),
CCc1cccc2c(C=C(C#N)C#N)cn(CC(=O)N3CCCCC3)c12,,-14.5%
Cc1cnc(CNc2nc(-c3ccccc3Cl)nc3ccccc23)cn1,6310 nM (active),

Structure (SMILES),AC50,"activity, negative = inhibition"
Clc1ccccc1-c1ccc2ncnc(NCc3cccnc3)c2c1,158 nM (active),
Cc1ccc(-c2c3c(nc4sc(C(N)=O)c(N)c24)CCC3)cc1,3550 nM (active),
CC[C@H](CN(C)C)C(=O)c1ccco1,,-9.05% [at 11.4 µM]
CS(=O)(=O)Nc1cccc(-c2ccc3ncnc(N4CCNCC4)c3c2)c1,12600 nM (active),
CCn1c(CCNC(=O)c2ccc(Cl)cc2Cl)n[nH]c1=S,,2.13%
Cc1cc(C)nc(Nc2n[nH]c(-c3cccc4ccccc34)n2)n1,4470 nM (active),
CN(C)S(=O)(=O)Nc1ccccn1,,-5.82% [at 11.4 µM]
COc1ccc(CCC(C)NC2C3CC4CC(C3)CC2C4)cc1 (stereo not drawn),,-18.9%
O=C(c1ccccc1)c1ccc(OCC(O)CN2CCN(Cc3ccccc3)CC2)cc1 (stereo not drawn),inactive,
O=C(O)c1c2ccccc2cc2ccccc12,200 nM (active),
O=C(CCN1C(=O)c2ccccc2C1=O)NC(=S)Nc1cccc(Cl)c1,3160 nM (active),
Nc1cc(S(=O)(=O)O)cc2ccc(S(=O)(=O)O)cc12,,-18.1% [at 2.29 µM]
COc1ccc(N2CC(C(=O)Nc3cc(C)on3)CC2=O)cc1 (stereo not drawn),,-2.16%
Cc1cc(C)nc(NS(=O)(=O)c2ccc(N)cc2)n1,,-4.94% [at 25.6 µM]
Cc1cccc(Nc2ccccc2C(=O)O)c1C,5010 nM (active),
Cc1ccc(CNC(=O)CCc2c(C)nc3ncnn3c2C)cc1,,-10.8%
Cc1nc2ncnn2c(C)c1CCC(=O)NCc1ccccc1,,-2.47%
Cn1c(C(=O)NCC2CCCO2)cc2c(=O)n3ccccc3nc21 (stereo not drawn),2240 nM (active),
C/C(=N\NC(N)=S)c1ccc[nH]1,3160 nM (active),
Cc1cc(C(=O)CC#N)c(C)n1CC(F)(F)F,15800 nM (active),
O=C(N/N=C/c1ccncc1)c1cc2c(ccc3ccccc32)o1,355 nM (active),
